Results from the supplement of paper PMC13380429.

Tested on: Vero E6 infected with SARS-CoV-2
Assay: inhibition of SARS-CoV-2 cytopathic effect; higher = more antiviral protection, active = above 15
Settings: 10000 nM; 48 h

SMILES	inhibition of SARS-CoV-2 cytopathic effect
Oc1ccc2c3c1O[C@H]1[C@@H](O)CC[C@@]4(O)[C@@H](C2)N(CC2CCC2)CC[C@]314 [nalbuphine]	0.06% (inactive)
O=C(O)[C@H](O)c1ccccc1 [mandelic-acid]	-2.37% (inactive)
CSc1ccccc1OCC(O)CNC(C)C (centres undefined) [tiprenolol]	3.9% (inactive)
Nc1n[n+]([O-])c2ccccc2[n+]1[O-] [tirapazamine]	2.74% (inactive)
Cc1cccc(NC(=O)CN2CCC(c3ccccn3)CC2)c1	3.09% (inactive)
CC[N+](CC)(CC)CCC(O)(c1ccccc1)C1CCCCC1 (centres undefined) [tridihexethyl]	-1.87% (inactive)
C=CC(=O)Nc1ccc2ncnc(Nc3ccc(OCc4cccc(F)c4)c(Cl)c3)c2c1	-3.89% (inactive)
CC(=O)N(C)c1cc(-c2ccnc3c(C(=O)c4cccs4)cnn23)ccc1F [lorediplon]	1.78% (inactive)
CO/N=C(\C(=O)N[C@@H]1C(=O)N2C(C(=O)OCOC(=O)C(C)(C)C)=C(/C=C\c3scnc3C)CS[C@H]12)c1csc(N)n1 [cefditoren-pivoxil]	-0.51% (inactive)
O=C(CC12CC3CC(CC(C3)C1)C2)Nc1cccc2nc(NCCNCCO)ccc12	4.98% (inactive)
Nc1[nH]cnc2ncnc1-2 [adenine]	3.2% (inactive)
COc1ccc2cccc(N3CCN(CCNC(=O)c4ccc(F)cc4)CC3)c2c1	-3.37% (inactive)
CC(C)(C)NC[C@H](O)c1ccc(O)cc1Cl [meluadrine]	-3.94% (inactive)
CCOc1ccc2nc3cc(N)ccc3c(N)c2c1 [ethacridine-lactate-monohydrate]	0.22% (inactive)
